From PubChem BioAssay (EPA / NIEHS)
Activity calls are given as the source filed them. Rule for the calls: active = hit-call score of the fitted dose curve at least 0.9, where 1 is the maximum; inactive = score below 0.9.

Experiments:
Settings in all cases: mRNA level, 48 h; actives raise or lower the signal
[1] = read-out: Glutathione S-transferase M3 (GSTM3), GSTM3 (gene 2947); assay: LTEA_HepaRG_GSTM3: Life Technologies and Expression Analysis (LTEA) Assay for Glutathione S-transferase M3 (GSTM3) using HepaRG (AID 2283501)
Method in brief: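 HepaRG, plated 48 h, then serum-free induction medium; test chemical 48 h, duplicate; 100 uM top, half-log x8, 0.5% DMSO. Read-out: GSTM3 mRNA (TaqMan qRT-PCR, Fluidigm array). Bidirectional fit vs DMSO.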

[2] = read-out: Heat shock 70 kDa protein 1 (HSPA1A), gene 3303; assay: LTEA_HepaRG_HSPA1A: Life Technologies and Expression Analysis (LTEA) Assay for Heat shock 70 kDa protein 1 (HSPA1A) using HepaRG (AID 2283502)
Method in brief: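 Human HepaRG cells in serum-free induction medium were exposed in duplicate for 48 h to 8 half-log concentrations, highest 100 uM, in 0.5% DMSO. HSPA1A mRNA read by TaqMan qRT-PCR, normalized to ACTB, GAPDH, POLR2A, fitted bidirectionally against DMSO.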

[3] = read-out: Hypoxia-inducible factor 1-alpha (Homo sapiens) (UniProt Q16665); assay: LTEA_HepaRG_HIF1A: Life Technologies and Expression Analysis (LTEA) Assay for Hypoxia-inducible factor 1 (HIF1A) Trancription factor using HepaRG (AID 2283503)
Method in brief: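 Differentiated HepaRG cells in serum-free induction medium exposed 48 h, in duplicate, to 8-point half-log series from 100 uM in 0.5% DMSO. HIF1A mRNA measured by TaqMan qRT-PCR, normalized to ACTB/GAPDH/POLR2A, fitted bidirectionally versus DMSO.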

[4] = read-out: 3-Hydroxy-3-Methylglutaryl-CoA Synthase 2 (HMGCS2), HMGCS2 (gene 3158); assay: LTEA_HepaRG_HMGCS2: Life Technologies and Expression Analysis (LTEA) Assay for 3-Hydroxy-3-Methylglutaryl-CoA Synthase 2 (HMGCS2) using HepaRG (AID 2283504)
Method in brief: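 HepaRG, plated 48 h then switched to serum-free induction media; cmpd 8-pt, max 100 uM, 1/2-log, 0.5% DMSO, n=2, 48 h. HMGCS2 mRNA by Fluidigm TaqMan qRT-PCR, ACTB/GAPDH/POLR2A norm; bidirectional fit vs DMSO.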

[5] = read-out: HGF (gene 3082); assay: LTEA_HepaRG_HGF: Life Technologies and Expression Analysis (LTEA) Assay for Hepatocyte Growth Facto (HGF) using HepaRG (AID 2283505)
Method in brief: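 Read-out is HGF transcript level by qRT-PCR, normalized to three housekeeping genes, fitted bidirectionally against 0.5% DMSO vehicle. Human HepaRG cells received test chemicals for 48 h at up to 100 uM.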

[6] = read-out: Intercellular Adhesion Molecule 1 (ICAM1), ICAM1 (gene 3383); assay: LTEA_HepaRG_ICAM1: Life Technologies and Expression Analysis (LTEA) Assay for Intercellular Adhesion Molecule 1 (ICAM1) using HepaRG (AID 2283507)
Method in brief: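 Readout is qRT-PCR mRNA level, normalized to three housekeeping genes and fitted bidirectionally against 0.5% DMSO vehicle. Human HepaRG cultures received compound for 48 h, top concentration 100 uM with half-log dilutions.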

[7] = read-out: Interleukin 6 (IL6), IL6 (gene 3569); assay: LTEA_HepaRG_IL6: Life Technologies and Expression Analysis (LTEA) Assay for Interleukin 6 (IL6) using HepaRG (AID 2283509)
Method in brief: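 HepaRG, ~100,000 cells/well, 48 h pre-culture; serum-free induction medium; cmpd 8-pt half-log from 100 uM, 0.5% DMSO, duplicate, 48 h. Lysis in RLT, TaqMan qRT-PCR; gain or loss vs DMSO.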

[8] = read-out: Interleukin 6 Receptor (IL6R), IL6R (gene 3570); assay: LTEA_HepaRG_IL6R: Life Technologies and Expression Analysis (LTEA) Assay for Interleukin 6 Receptor (IL6R) using HepaRG (AID 2283510);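 for AC50: TaqMan qRT-PCR signal normalized to ACTB GAPDH and POLR2A housekeeping genes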
Method in brief: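 Differentiated HepaRG cells, plated 48 h, then exposed in duplicate for 48 h in serum-free induction medium to 8 half-log concentrations (top 100 uM, 0.5% DMSO). IL6R mRNA measured by TaqMan qRT-PCR, normalized to ACTB/GAPDH/POLR2A; bidirectional fit vs DMSO.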

[9] = read-out: Potassium channel subfamily K member 1 (KCNK1), KCNK1 (gene 3775); assay: LTEA_HepaRG_KCNK1: Life Technologies and Expression Analysis (LTEA) Assay for Potassium channel subfamily K member 1 (KCNK1) using HepaRG (AID 2283511)
Method in brief: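 Gain or loss of KCNK1 mRNA is the read-out, quantified by qRT-PCR against three housekeeping genes after 48 h chemical treatment of human HepaRG liver cells. Concentrations ran from 100 uM downward in half-log steps, vehicle 0.5% DMSO.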

[10] = read-out: Lipase C (LIPC), LIPC (gene 3990); assay: LTEA_HepaRG_LIPC: Life Technologies and Expression Analysis (LTEA) Assay for Lipase C (LIPC) using HepaRG (AID 2283514)
Method in brief: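 Read-out is LIPC transcript level by TaqMan qRT-PCR, normalized to three housekeeping genes, after 48 h chemical treatment of human HepaRG liver cells. Curves span eight concentrations topping at 100 uM; activity in either direction scored relative to 0.5% DMSO.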

[11] = read-out: MicroRNA 122 (MIR122), gene 406906; assay: LTEA_HepaRG_MIR122: Life Technologies and Expression Analysis (LTEA) Assay for MicroRNA 122 (MIR122) using HepaRG (AID 2283516); note: the transcript read is the microRNA miR-122
Method in brief: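 Differentiated human HepaRG cells in serum-free induction medium exposed 48 h to 8 half-log concentrations from 100 uM in 0.5% DMSO, duplicate. MIR122 quantified by Fluidigm TaqMan qRT-PCR, normalised to ACTB, GAPDH, POLR2A; fold change fitted bidirectionally versus DMSO.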

[12] = read-out: matrix metalloproteinase-10 (MMP10), MMP10 (gene 4319); assay: LTEA_HepaRG_MMP10: Life Technologies and Expression Analysis (LTEA) Assay for matrix metalloproteinase-10 (MMP10) using HepaRG (AID 2283517)
Method in brief: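 Gain or loss of MMP10 mRNA is fitted relative to the 0.5% DMSO vehicle. The human hepatic line HepaRG receives a 48-hour serum-free exposure, in duplicate, with a maximum concentration of 100 uM.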

[13] = read-out: MYC, MYC (gene 4609); assay: LTEA_HepaRG_MYC: Life Technologies and Expression Analysis (LTEA) Assay for MYC using HepaRG (AID 2283518)
Method in brief: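 HepaRG, ~100,000 cells/well, collagen I; 48 h plating; serum-free induction medium; 48 h dosing, duplicate, 100 uM top, half-log, 0.5% DMSO; total RNA → qRT-PCR MYC; gain/loss fit vs DMSO.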

[14] = read-out: matrix metalloproteinase-3 (MMP3), MMP3 (gene 4314); assay: LTEA_HepaRG_MMP3: Life Technologies and Expression Analysis (LTEA) Assay for matrix metalloproteinase-3 (MMP3) using HepaRG (AID 2283519)
Method in brief: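 HepaRG, human; 48 h dosing, 8 conc. (max 100 uM, half-log), duplicate, 0.5% DMSO. Readout: MMP3 transcript by Fluidigm TaqMan qRT-PCR, ACTB/GAPDH/POLR2A-normalised. Gain or loss fitted vs DMSO.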

[15] = read-out: Paternally Expressed 10 (PEG10), PEG10 (gene 23089); assay: LTEA_HepaRG_PEG10: Life Technologies and Expression Analysis (LTEA) Assay for Paternally Expressed 10 (PEG10) using HepaRG (AID 2283520)
Method in brief: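 Differentiated HepaRG cells exposed 48 h in serum-free induction medium to eight half-log concentrations topping at 100 uM, 0.5% DMSO, in duplicate. PEG10 mRNA quantified by TaqMan qRT-PCR, normalized to ACTB, GAPDH and POLR2A; bidirectional fit versus DMSO.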

[16] = read-out: Insulin Like Growth Factor 1 (IGF1), IGF1 (gene 3479); assay: LTEA_HepaRG_IGF1: Life Technologies and Expression Analysis (LTEA) Assay for Insulin Like Growth Factor 1 (IGF1) using HepaRG (AID 2283506)
Method in brief: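 Differentiated HepaRG cells in serum-free induction medium, exposed 48 h in duplicate to 8 half-log concentrations up to 100 uM in 0.5% DMSO. IGF1 mRNA by Fluidigm qRT-PCR, normalised to ACTB, GAPDH and POLR2A.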

[17] = read-out: Keratin 19 (KRT19), KRT19 (gene 3880); assay: LTEA_HepaRG_KRT19: Life Technologies and Expression Analysis (LTEA) Assay for Keratin 19 (KRT19) using HepaRG (AID 2283512)
Method in brief: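 KRT19 transcript levels, measured by Fluidigm qRT-PCR against three housekeeping genes, are fitted for gain or loss of signal relative to DMSO. Human HepaRG cells receive test chemicals (top 100 uM, half-log steps, 0.5% DMSO) for 48 hours.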

[18] = read-out: Lipoprotein lipase (LPL), LPL (gene 4023); assay: LTEA_HepaRG_LPL: Life Technologies and Expression Analysis (LTEA) Assay for Lipoprotein lipase (LPL) using HepaRG (AID 2283515)
Method in brief: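 Read-out is LPL transcript level by qRT-PCR, normalized to three housekeeping genes and fitted bidirectionally against the DMSO control. Human HepaRG cells received chemicals for 48 h at up to 100 uM.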

Measured: AC50

Sequence of Hypoxia-inducible factor 1-alpha (Homo sapiens) (Q16665 whole entry, looked up): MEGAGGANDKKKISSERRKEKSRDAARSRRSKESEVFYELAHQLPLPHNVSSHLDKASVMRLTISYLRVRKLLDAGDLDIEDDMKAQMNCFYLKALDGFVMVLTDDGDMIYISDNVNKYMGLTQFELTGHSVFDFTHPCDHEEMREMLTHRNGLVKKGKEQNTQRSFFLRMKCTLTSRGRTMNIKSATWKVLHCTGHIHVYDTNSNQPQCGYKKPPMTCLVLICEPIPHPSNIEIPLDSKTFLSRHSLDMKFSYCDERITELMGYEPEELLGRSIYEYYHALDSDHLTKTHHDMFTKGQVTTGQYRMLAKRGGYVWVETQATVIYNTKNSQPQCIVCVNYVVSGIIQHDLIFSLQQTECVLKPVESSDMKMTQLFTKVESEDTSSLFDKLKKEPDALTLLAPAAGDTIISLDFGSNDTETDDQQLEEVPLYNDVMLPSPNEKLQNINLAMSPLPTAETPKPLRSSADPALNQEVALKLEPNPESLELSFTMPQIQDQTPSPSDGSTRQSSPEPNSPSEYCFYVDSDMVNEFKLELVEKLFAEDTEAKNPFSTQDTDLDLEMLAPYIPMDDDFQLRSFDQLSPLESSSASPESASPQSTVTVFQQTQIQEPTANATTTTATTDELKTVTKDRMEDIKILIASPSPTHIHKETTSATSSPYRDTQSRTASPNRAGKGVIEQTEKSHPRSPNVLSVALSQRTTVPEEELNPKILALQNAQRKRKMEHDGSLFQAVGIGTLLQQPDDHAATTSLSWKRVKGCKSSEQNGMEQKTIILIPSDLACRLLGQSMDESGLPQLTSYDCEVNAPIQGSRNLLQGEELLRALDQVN

CCOP(=S)(OCC)SCn1c(=O)oc2cc(Cl)ccc21
not listed: [16] | [17] | [18]
inactive: all other assays above

C=CC1(C)OC(=O)N(c2cc(Cl)cc(Cl)c2)C1=O (stereo unspecified)
active: [15] 34.1 µM
not listed: [18]
inactive: all other assays above

CC1=C(C(=O)Nc2ccccc2)SCCO1
active: [4] 71.8 µM | [8] 50 µM | [17] 41.7 µM | [10] 39.5 µM | [18] 36.5 µM
not listed: [14]
inactive: all other assays above

COc1ccc(C(c2ccc(OC)cc2)C(Cl)(Cl)Cl)cc1
active: [2] 29.8 µM | [4] 91.8 µM | [16] 56.5 µM | [17] 74.2 µM | [10] 85.8 µM | [18] 76.6 µM | [11] 79.4 µM | [13] 49.8 µM
not listed: [14]
inactive: all other assays above
